# Source: PubChem (National Center for Advancing Translational Sciences (NCATS))
# HCMV inh: human cytomegalovirus inhibition. HFF cells, HCMV-luciferase reporter, 72 h; active compounds read low. activity change, negative = inhibition, % at 57.5 µM. hit rate 4.5% among 410,000. AID 1259415; in the data active = activity change below about -60%; inconclusive = no clear call, values can overlap the other calls; inactive = above about -39%
#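 Human foreskin fibroblasts infected with luciferase-reporter HCMV at MOI 1 PFU/cell, compounds at two doses. Luciferase measured 72 h post infection; normalized to buffer-only basal and Salinomycin (10uM) controls.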
# Lassa entry inh: blocks Lassa virus binding to or entry into cells; Lassa virus pseudotype entry inhibition, cell reporter; Potency, µM (titrated, usually from 37.9 µM), usual class: inhibitors; hit rate 1.2% among 300,000; calls by dose curve; tested in HEK293 cells; also: nearly all actives have a fitted effect of over 50% in size
# Marburg entry inh: blocks Marburg virus binding to or entry into cells; Marburg virus pseudotyped entry inhibition, cell reporter; Potency, µM (series often up to 37.8 µM), hits mostly inhibitors; hit rate 1.8% among 300,000; calls by dose curve; tested in HEK293 cells
# FMDV inh: foot and mouth disease virus antiviral activity | Potency, µM (titrated, usually from 57.9 µM), usual class: inhibitors | FMDV antiviral cell-based qHTS | hit rate 1.2% among 410,000; calls by dose curve; tested in HEK293T cells; also: read-out not given here; nearly all actives have a fitted effect of over 45% in size
# Vaccinia Venus: inhibitors of vaccinia virus (Venus reporter) | hit rate 0.46% among 330,000 | Vaccinia virus Venus reporter expression, fluorescence | Potency, µM (doses to about 36.5 µM), hits mostly inhibitors | AID 720580; calls by dose curve; tested in A549 cells; also: nearly all actives have a fitted effect of over 30% in size
# Vaccinia mCherry: vaccinia inhibition (mCherry reporter); AID 720579; hit rate 0.63% among 310,000; Potency, µM (titrated, usually from 36.5 µM), most hits filed as inhibitors; Vaccinia virus mCherry reporter infection, fluorescence; calls by dose curve; tested in A549 cells; also: nearly all actives have a fitted effect of over 35% in size
# Hits are given with their value; – = inactive; ? = inconclusive; · = no result shown; + = active, no number; ! = not active in a repeat; [ ] = remark or other dose. An excerpt weighted towards active compounds, which were near 6.5% of everything screened.
SMILES,HCMV inh,Lassa entry inh,Marburg entry inh,FMDV inh,Vaccinia Venus,Vaccinia mCherry
Cc1sc2nc(-c3ccccn3)[nH]c(=O)c2c1-c1ccccc1,-61,?,?,–,–,?
Cc1n[nH]c(=O)c2c(NC(=O)CSc3nc4ccccc4c(=O)n3CCCO)oc(C)c12,-86.7,–,–,–,–,–
O=C1CCC[C@H]2[C@@H](Cc3ccccc3)[C@@H](NS(=O)(=O)c3cccs3)CC[C@]23CCCN13,–,·,·,·,·,·
CCCCOc1ccc(CS[C@@H](CC(=O)O)C(=O)O)cc1,·,·,–,·,·,·
O=C(NCc1cccnc1)/C(=C/c1ccc(-c2ccc(Cl)cc2)o1)S(=O)(=O)c1ccccc1,·,18.3µM,?,3.55µM,·,·
COc1ccc(C2=NCC(C)n3c2c2ccccc2[n+]3[O-])cc1 (configuration not stated),–,·,·,·,·,·
COc1ccc(NC(=O)CN2C(=O)C(c3ccc(C)cc3)=NC23CCCCCC3)cc1Cl,–,–,?,–,–,–
Cn1c(SCC(=O)N2CCCc3ccccc32)ncc(C(=O)Nc2ccccc2)c1=O,–,–,·,–,–,–
COc1ccc(CN2CCN(C(=O)CCC(=O)Nc3nnc(CC(C)C)s3)CC2)cc1F,-65,·,·,?,·,·
CC(C)(C)c1ccc(NC(=O)COc2ccc(-n3ccnc3)cc2)cc1,-86,?,?,11µM,?,·
COc1ccccc1-c1cc(C(=O)Nc2c(C)nn(Cc3ccc(Cl)cc3)c2C)no1,-74,?,10µM,28µM,?,?
COc1ccc2nc(NC(=O)c3nc(S(=O)(=O)Cc4ccccc4F)ncc3Cl)sc2c1,-88,?,?,?,–,–
O=C(Nc1cccc(Cl)c1)N1CCN2C(=O)c3ccccc3C12c1ccccc1 (configuration not stated),–,–,?,?,?,?
CC(=O)NCCNC(=O)c1nnc2n1CCN(C(=O)COc1ccccc1)C2,–,·,·,·,·,·
CS(=O)(=O)c1oc(-c2ccc(F)cc2)nc1S(=O)(=O)c1ccc(Cl)cc1,-96,?,–,25µM,?,?
Cc1sc2nc(CN3CCOCC3)nc(NS(=O)(=O)c3cc(Cl)ccc3Cl)c2c1C,-106,·,·,–,·,·
O=C(c1nn2c(C(F)(F)F)cc(-c3ccccc3)nc2c1Cl)N1CCN2CCCC2C1 (configuration not stated),-61,–,?,–,–,?
Cc1ccc(S(=O)(=O)N(C)C[C@@H]2OCc3ccccc3-c3c(n(C)c4ccccc34)C(=O)N([C@H](C)CO)C[C@@H]2C)cc1,-60.1,·,·,–,?,–
Cc1cc(C)c(Cn2c3ccccc3c3cnn(CC(=O)NCc4ccccn4)c(=O)c32)c(C)c1,-62!,?,?,?,–,–
CC[n+]1c(/C=C2\Sc3ccccc3N2C)ccc2cccc(C)c21,-101.0,?,?,4.47µM,–,14.1µM
CCCN1Cc2cccc(C(=O)Nc3ccc(OC)cc3OC)c2C1=O,–,–,–,–,–,–
CN(CCCS(=O)(=O)[O-])c1ccc(/C=C/c2ccc3ccccc3[n+]2C)cc1,–,·,·,–,·,·
FC(F)Oc1ccc(NC(=S)NNc2ccnc3cc(Cl)ccc23)cc1,-87.8,?,11.2µM,?,–,–
Brc1ccc(Nc2c3c(nc4nncn24)CCC3)cc1,–,–,–,?,–,?
CCOC(=O)c1c(N)sc2c(OCC)c(Br)ccc12,–,–,?,·,–,–
SMILES,HCMV inh,Lassa entry inh,Marburg entry inh,FMDV inh,Vaccinia Venus,Vaccinia mCherry
COc1ccccc1NC(=O)c1sc2nc3c(c(C(F)(F)F)c2c1N)CN(C(C)=O)CC3,–,–,–,–,–,–
COc1cc(-c2cc(C)c3c(OC)ccc(OC)c3n2)cc2c1OCCN(Cc1cn(C)nc1C)C2,·,·,·,–,–,–
NC(Cc1ccc(Cl)cc1)c1csc(Nc2ncccn2)n1 (configuration not stated),–,·,·,–,7.9µM,10µM
CSc1ccc(CNC(=O)CN2C(=O)C3CCCCN3c3ccc(C(=O)N4CCCC4)cc32)cc1 (configuration not stated),–,–,·,–,–,–
Cc1ccc(Cn2c(CN3CCC(C(=O)O)CC3)cc3ccccc32)cc1,–,–,?,–,–,–
CC(=O)C[n+]1cccc2cc(Cl)ccc21,·,·,·,·,–,–
CN1C(=O)C2(c3ccccc31)N(c1ccc(Br)cc1)C(=O)CS2(=O)=O (configuration not stated),–,?,·,–,–,–
Cc1cccc(CNC(=O)c2cccc(NC(=O)N3CCSc4ncccc43)c2)c1,+,–,·,–,–,–
CCn1cc2nc(SCC(=O)Nc3ccccc3C(F)(F)F)n(Cc3ccc(C)cc3)c(=O)c2n1,–,?,?,?,–,–
O=C(NC1CCN(Cc2ccccc2)CC1)c1ccc2c(c1)[nH]c(=O)n2Cc1ccc(F)cc1,-85.7,?,2.82µM,?,?,?
NC1CCc2ccccc21 (configuration not stated),·,·,·,·,–,–
CCOC(=O)COc1c(Cl)cc(C2NC(=S)NC(c3ccccc3)=C2C(C)=O)cc1OCC (configuration not stated),-60,–,–,–,–,–
COc1cc2cc(C(=O)Nc3ccc4c(c3)OCCO4)[nH]c2cc1OC,-68.3,·,·,?,·,·
Oc1ccc(C=NNC(=S)Nc2cccnc2)nc1,-69,10µM,?,–,–,–
CCc1ccc(OCC(=O)NCC(c2ccc(OC)cc2)N2CCOCC2)cc1 (configuration not stated),–,–,–,–,–,–
C[C@@H](ON=C1[C@H]2CCn3c(=O)n(-c4ccccc4)c(=O)n3[C@@H]2[C@H](O)[C@@H]2O[C@H]12)c1cn([C@H](CO)Cc2ccccc2)nn1,·,?,–,·,·,·
O=C(C1CCC(Cn2c(=O)c3sccc3n(Cc3cccc(F)c3)c2=O)CC1)N1CCCCC1 (configuration not stated),?,–,·,?,–,–
Cc1cccc(-n2ncc3c(N(C)C4CCCCC4)ncnc32)c1,-78.1,·,·,17.8µM,–,–
CC(=O)Nc1ccc(N2C(=O)c3cccc4c(O)ccc(c34)C2=O)cc1,?,·,·,–,–,–
O=C(Nc1ccc(N2CCN(C(=O)c3ccc(Cl)cc3)CC2)cc1)c1cccs1,–,·,·,–,·,·
COc1ccc(NC(=O)N2CCN(c3nc(-c4cccc(OC)c4)cs3)CC2)cc1,-91.5,?,23.1µM,20µM,·,·
Cc1sc2nc(C3CC3)nc(N3CCN(C(=O)c4ccc(Cl)cc4)CC3)c2c1C,–,?,?,?,–,–
O=C(c1ccco1)N1CCN(C(=O)c2ccc(CS(=O)c3cccc(Cl)c3)o2)CC1 (configuration not stated),–,·,·,–,–[7.34 µM],–[7.34 µM]
O=C(COc1ccc(C(=O)c2ccccc2)cc1)NC1CCCCC1,-84,–,?,–,–,–
COc1ccc(NC(=O)CCN2C(=O)C3C4C=CC(C4)C3C2=O)cc1 (configuration not stated),–,–,?,–,–,–
C=CCn1c(SCC(=O)c2ccccc2)nnc1-c1cc2ccccc2o1,?,–,?,40µM,–,·
CC(C)(C)OC(=O)NCCCC[C@@H](C(=O)NCCCCCCCCCCC(=O)N1CCN(C(=O)OC(C)(C)C)CC1)n1cc(CCO)nn1,–,·,·,14.1µM,?,–
